Reference: PubChem BioAssay
The source made the active and inactive calls.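 The calls were made as follows: active = compounds whose cell count with miR-34 switched on is under 0.7 times the count with it off; inactive = the rest.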

Assay: viability loss with induced miR-34 in A549 – imaging, A549 dox-inducible miR-34, nuclei and caspase counts, primary screen (AID 1347080); also: test concentration not given here
Details: A549 miR-34 inducible, Hoechst nuclei count, 48 h
[1] = stronger effect = lower value, cell number ratio, induced over uninduced
[2] = measured here: relative caspase fold change +Dox/-Dox
[3] = measured here: total cells with miR-34 induction, stronger effect = lower value
[4] = measured here: total cells without miR-34 induction

SMILES | fold change [1] | fold change [2] | cell count [3] | cell count [4]
CCCCCCCC/C=C\CCCCCCCCCCCC(N)=O | 1.07 (inactive) | 0.823 | 6240 | 5820
O=C(CCc1ccc(O)c(O)c1)N[C@@H](CC(=O)OCc1ccccc1)C(=O)OCc1ccccc1 | 1.01 (inactive) | 0.94 | 6350 | 6270
OC1C[C@@H]2[C@@H](CC[C@@H](O)CCc3ccccc3)[C@H](O)C[C@@H]2O1 (stereo not given in full) | 1.04 (inactive) | 0.862 | 6130 | 5890
CCCCC1C(=O)CC[C@H]2[C@@H]1CC(=O)[C@@H]2CCCCCCC(=O)O (stereo not given in full) | 0.957 (inactive) | 0.967 | 5230 | 5460
C[C@H](CCCO)[C@H]1CC[C@H]2[C@@H]3[C@H](O)C[C@H]4C[C@H](O)CC[C@]4(C)[C@H]3C[C@H](O)[C@]12C | 0.949 (inactive) | 1.07 | 5800 | 6110
CC(=O)O[C@@]12CO[C@@H]1C[C@H](O)[C@@]1(C)C(=O)[C@H](OC(=O)O)C3=C(C)[C@@H](OC(=O)[C@H](O)[C@@H](NC(=O)c4ccccc4)c4ccccc4)C[C@@](O)([C@@H](OC(=O)c4ccccc4)C12)C3(C)C (stereo not given in full) | 1.13 (inactive) | 0.603 | 1340 | 1180
CCCCCCCCCCCCCCCC(=O)OC[C@@H](O)COP(=O)(O)O | 0.985 (inactive) | 0.427 | 5760 | 5850
CCCCC[C@@](C)(O)/C=C/[C@H]1C=CC(=O)[C@@H]1C/C=C\CCCC(=O)O | 0.996 (inactive) | 1.14 | 5680 | 5710
CCCCC[C@H](O)/C=C/[C@H]1[C@H](O)CC(=O)[C@@H]1CC(=O)CCCCC(=O)O | 0.96 (inactive) | 1.25 | 6410 | 6680
COc1cc([C@@H]2c3cc4c(cc3[C@@H](OC3OC5COC(C)OC5C(O)C3O)[C@H]3COC(=O)[C@H]23)OCO4)cc(OC)c1O (stereo not given in full) | 0.828 (inactive) | 1.04 | 1840 | 2230
CCCCCCCCCCCCCCC(=O)N[C@H]1CCOC1=O | 0.982 (inactive) | 1.59 | 5560 | 5660
COC(=O)CCCCCC[C@@H]1[C@@H](CC[C@@H](O)CSc2ccccc2F)[C@H](O)C[C@@H]1O | 0.962 (inactive) | 2.89 | 5920 | 6150
CC(C(=O)Nc1cccc(N=Cc2c(O)ccc3ccccc23)c1)c1ccccc1 (stereo not given) | 0.971 (inactive) | 1.6 | 5970 | 6150
CCCCCCCCCCCCCCCCOC[C@H](COP(=O)([O-])OCCCCCC[N+](C)(C)C)OC(C)=O | 0.912 (inactive) | 1.73 | 5260 | 5770
Nc1nc2[nH]c(=O)[nH]c2c(=O)[nH]1 | 0.901 (inactive) | 0.746 | 6070 | 6740
Cc1c(C(=O)c2ccccc2)c(N)c(-c2ccccc2)n1Cc1ccc(Cl)cc1 | 0.936 (inactive) | 1.39 | 5890 | 6290
CCCCC[C@@H](O)/C=C/[C@H]1C(=O)C[C@H](O)[C@@H]1C/C=C\CCCC(=O)O | 0.996 (inactive) | 1.65 | 6010 | 6040
CCN(CC)c1ccc(C2=C(Cl)C(=O)c3ncccc3C2=O)cc1 | 1.01 (inactive) | 1.74 | 4440 | 4390
CC/C=C\C/C=C\C/C=C\C/C=C\C/C=C\C/C=C\CCC(=O)NCCO | 0.934 (inactive) | 0.411 | 5920 | 6340
[C-]#[N+]c1cc(-c2ccncc2)c(C)[nH]c1=O | 0.91 (inactive) | 1.32 | 5870 | 6450
CCCCCCCCCCCCC/C=C/[C@@H](O)[C@H](COP(=O)(O)O)NC(=O)CCCCCCC | 1.01 (inactive) | 0.912 | 5610 | 5550
CCCCCC(=O)/C=C/[C@H]1[C@H](O)CC(=O)[C@@H]1CCCCCCC(=O)O | 1.03 (inactive) | 1.35 | 5840 | 5690
O=C1O/C(=C/Br)CC[C@@H]1c1cccc2ccccc12 | 0.956 (inactive) | 0.986 | 5530 | 5790
CCCCCCCCCCCCCCCCOC[C@H](COP(=O)([O-])OCC[N+](C)(C)C)SC(C)=O | 0.92 (inactive) | 0.945 | 4720 | 5130
O=C(O)CCC/C=C\C[C@@H]1[C@@H](CC[C@@H](O)CCc2ccccc2)[C@H](O)C[C@@H]1O | 0.863 (inactive) | 1.41 | 5880 | 6810
O=C1C[C@@H]2[C@@H](/C=C/[C@@H](O)COc3cccc(C(F)(F)F)c3)[C@H](O)C[C@@H]2O1 | 0.96 (inactive) | 1.35 | 5650 | 5880
CCCCC[C@@H](O)/C=C/[C@H]1C[C@H]2C[C@@H]([C@@H]1C/C=C\CCCC(=O)O)C2(C)C | 0.917 (inactive) | 0.452 | 5480 | 5970
c1ccc([B-]2(c3ccccc3)[NH2+]CCO2)cc1 | 0.926 (inactive) | 1.45 | 3950 | 4260
O=C(O)CCC/C=C\C[C@@H]1[C@@H](/C=C/[C@@H](O)Cc2ccccc2)[C@H](O)C[C@@H]1O | 0.969 (inactive) | 1.42 | 6070 | 6260
NC(=O)CCC/C=C\C[C@@H]1[C@@H](/C=C/[C@@H](O)CCc2ccccc2)[C@H](O)C[C@@H]1O | 0.961 (inactive) | 1.58 | 6210 | 6460
